# High-throughput results deposited in PubChem BioAssay by Johns Hopkins Ion Channel Center.
# In the library only some 1.6% were active in any assay of this set; here they are far more common.
# KCNQ2 inh – rat KCNQ2 potassium channel inhibitors, primary screen, cell-based, CHO-K1, FluxOR thallium flux, B-score; Potassium voltage-gated channel subfamily KQT member 2 (Rattus norvegicus), O88943; hit rate 1.1% among 310,000; B-score at 10 µM; 20 min; hits give low values;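 active means fluorescence ratio B-score at most minus 3 library SDs, with starting brightness B-score within 2 library SDs, cut at about -5.5 in these data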
# Target sequence (O88943 whole entry, looked up): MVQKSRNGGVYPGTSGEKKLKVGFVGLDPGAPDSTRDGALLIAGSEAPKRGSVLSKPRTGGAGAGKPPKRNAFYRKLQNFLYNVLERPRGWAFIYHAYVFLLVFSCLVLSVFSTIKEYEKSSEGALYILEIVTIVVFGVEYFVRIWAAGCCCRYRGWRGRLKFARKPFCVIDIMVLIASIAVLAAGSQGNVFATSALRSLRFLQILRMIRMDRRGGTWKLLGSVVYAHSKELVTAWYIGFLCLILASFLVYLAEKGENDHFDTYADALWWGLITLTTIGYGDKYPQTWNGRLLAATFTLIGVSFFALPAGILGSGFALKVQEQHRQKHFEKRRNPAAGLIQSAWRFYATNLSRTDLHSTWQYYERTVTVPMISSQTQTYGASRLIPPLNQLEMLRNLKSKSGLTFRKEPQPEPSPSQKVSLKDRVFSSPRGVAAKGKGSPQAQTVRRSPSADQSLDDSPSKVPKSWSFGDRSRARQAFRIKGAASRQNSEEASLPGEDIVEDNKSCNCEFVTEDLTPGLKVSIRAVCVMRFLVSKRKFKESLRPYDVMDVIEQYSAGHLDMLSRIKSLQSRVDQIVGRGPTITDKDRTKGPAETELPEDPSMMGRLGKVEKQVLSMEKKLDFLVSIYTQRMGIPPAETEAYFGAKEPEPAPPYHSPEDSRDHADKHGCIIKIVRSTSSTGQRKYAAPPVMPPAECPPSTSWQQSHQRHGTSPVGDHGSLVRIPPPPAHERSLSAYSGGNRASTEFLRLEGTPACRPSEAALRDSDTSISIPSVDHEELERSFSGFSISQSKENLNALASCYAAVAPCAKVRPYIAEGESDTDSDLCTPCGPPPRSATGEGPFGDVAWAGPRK
# KCNQ2 enhance – potentiators of rat KCNQ2 potassium channel. hit rate 0.54% among 310,000. Potassium voltage-gated channel subfamily KQT member 2 (Rattus norvegicus), O88943. B-score at 10 µM. CHO-K1 KCNQ2, FluxOR thallium flux fluorescence; hits give high values. AID 2239, 2010;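 active means fluorescence ratio B-score at least 3 SD of library B-scores, with initial fluorescence B-score within 3 of them, cut at about 5.3 in these data; same plate scores as AID 2156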;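 further: B-score of peak minus minimum over baseline fluorescence ratio after K+ and Tl+ stimulus; positive B-score means potentiation of KCNQ2 with more thallium influx and brighter signal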
# * = called active by the depositor; i = inactive; x = no result given.
SMILES,KCNQ2 inh,KCNQ2 enhance
Nc1ccc(Sc2ccc([N+](=O)[O-])cc2)cc1,i,0.29
C=CCn1c(C)cc(C(=O)COC(=O)COc2ccccc2C#N)c1C,i,x
CN1CCN(C2Cc3ccc(F)cc3Sc3cc(F)c(Cl)cc32)CC1 (stereo not given),i,x
COc1ccc(/C=C2\Sc3ccc(C(=O)NCCN4CCCCCC4)cc3N(C)C2=O)cc1,-6.4*,-6.4
Cc1ccc(S(=O)(=O)Nc2cccc3ncccc23)s1,i,6*
CC(=O)c1cccc(NC(=O)c2ccoc2C)c1,i,2.1
Cc1ccccc1-c1nc(CN2CCCC(C(=O)NCc3cccnc3)C2)c(C)o1 (stereo not given),i,9*
Cc1ccsc1/C=N/NC(=O)C1C(=O)NCC1c1ccccc1 (stereo not given),i,0.1
O=C(/C=C/c1ccco1)NCC1COc2ccccc2O1 (stereo not given),i,x
CCOC(=O)[C@@H]1[C@H]2COc3cc(OC)ccc3[C@@H]2N2C(=O)N(c3cccc(Cl)c3)C(=O)[C@@]12C,i,0.04
O=C(c1cc(Cl)nc2ccccc12)N1CCc2ccccc2C1,i,x
CC(C)(C)c1ccc(C(=O)Nc2ccc(O)c3c(=O)cc(-c4ccccc4Cl)oc23)cc1,-7*,-7
CC(=O)c1ccc2c(c1)C1C=CCC1C(c1cc3c(cc1Br)OCO3)N2 (stereo not given),-7.4*,-7.4
Cc1scc(-c2n[nH]c(=S)n2C(C)c2ccccc2)c1C (stereo not given),i,x
Cc1noc(C)c1CSc1nc2sc(C)c(C)c2c(=O)n1-c1ccccc1,i,x
CCOC(=O)c1ccc(N2CCN(c3ccccc3F)CC2)c(NC(=O)Nc2ccccc2)c1,-6.3*,-6.3
Cc1cccc2c(C(=O)O)cc(-c3cccnc3)nc12,i,0.01
Cc1ccc(C(=O)N/C(=C\c2ccccc2)C(=O)NCCN2CCOCC2)cc1,i,x
COc1cccc(NC(=O)CSc2nc3c(sc4ccccc43)c(=O)n2CCN(C)C)c1,i,0.49
CCOC(=O)C1=C(C)N(c2ccc(OCC)cc2)C(=O)/C1=C\c1ccco1,i,x
CCOC(=O)c1c(S(=O)(=O)NCCCc2ccco2)c(C)n(C)c1C,i,0.03
CC1CCCN(c2ccc(C(=O)NCc3ccc4c(c3)OCO4)cc2[N+](=O)[O-])C1 (stereo not given),i,8.3*
COc1ccc(C)cc1NC(=O)C(Sc1nnc(Nc2ccccc2F)s1)c1ccccc1 (stereo not given),-6.3*,-6.3
CC(NC(=O)C12CC3CC(CC(C3)C1)C2)c1ccc2c(c1)OCCO2 (stereo not given),i,3.9
COc1ccccc1N1CCN(/N=C/c2ccc(Cl)c([N+](=O)[O-])c2)CC1,-6.1*,-6.1
SMILES,KCNQ2 inh,KCNQ2 enhance
CC(C)Cn1c2c(c(O)c(C(=O)Nn3c(Cc4ccccc4)nc4ccccc4c3=O)c1=O)CCCC2,-6.3*,-6.3
Cc1ccc(OCC(O)CNC2CCCC2)c(C)c1 (stereo not given),i,x
OCCC1CN(Cc2ccon2)CCN1CCc1ccccc1 (stereo not given),i,x
COc1ccc(C(CNC(=O)c2oc3cc(C)c(C)cc3c2C)N2CCCCC2)cc1 (stereo not given),i,x
Cc1ccc(C)c(Cn2nc(-c3cc(C)ccc3C)ccc2=O)c1,i,x
c1ccc(-c2onc(-c3ccco3)c2-c2ccc3c(c2)OCO3)cc1,-5.9*,-5.9
O=C(CN1C(=O)C2CC=CCC2C1=O)Nc1nc2ccc(F)cc2s1 (stereo not given),-6.7*,-6.7
Cc1onc(-c2ccccc2)c1CNS(=O)(=O)c1ccc(F)cc1F,i,x
C/C(N)=C(/C#N)C(=O)CSc1nc2ccccc2c(=O)n1Cc1ccc(C)cc1,i,x
Cc1ccc(S(=O)(=O)N2CCC(=O)N(C(COCc3ccc(Cl)c(Cl)c3)Cc3ccccc3)CC2)cc1 (stereo not given),i,x
COc1ccc(C2NC3=C(CCCC3)C(C#N)(C#N)C2(C#N)C#N)cc1 (stereo not given),-5.8*,-5.8
COc1ccc(C(CNC(=O)COc2cc(C)c(Cl)c(C)c2)N2CCCCC2)cc1 (stereo not given),-6*,-6
C[C@@H](CSc1ccccc1)CN1CC[C@H](C(C)(C)C)CCC1=O,-7.2*,-7.2
CC(Oc1ccc(F)cc1)C(=O)N(CCC1=CCCCC1)c1c(N)n(Cc2ccccc2)c(=O)[nH]c1=O (stereo not given),i,x
CCN(CC)S(=O)(=O)c1cc(C(=O)OCC(=O)NC(=O)c2cccn2C)ccc1C,i,1
Cc1cc2cc(C(c3nnnn3C3CCCC3)N(Cc3cccnc3)Cc3ccco3)c(=O)[nH]c2cc1C (stereo not given),-6*,-6
Cn1c(-c2sc3ccccc3c2Cl)n[nH]c1=S,i,3.1
Cc1cccc(/C=N/n2c(C3CCCCC3)n[nH]c2=S)c1,i,x
Cc1ccccc1N1CCN(c2ncnc3c2cnn3Cc2ccc(Cl)cc2)CC1,-5.7*,-5.7
CCOC(=O)C1=C(COC(=O)Cc2ccc(Br)cc2)NC(=O)NC1C (stereo not given),i,0.06
Cc1noc(C)c1S(=O)(=O)N(CC(=O)NC1CCC(C)CC1)c1ccc(C(C)C)cc1 (stereo not given),-7.1*,-7.1
COc1ccccc1CNC(=O)COC(=O)c1n[nH]c2ccccc12,-5.9*,-5.9
Cc1cccc(NC(=S)N2CCC(NC(=O)c3ccco3)CC2)c1,i,x
CC1CCN(CCCn2c(SCC(=O)Nc3ccccc3Cl)nc3ccccc3c2=O)CC1,i,x
Cc1cc(C)c2sc(N(CCN(C)C)C(=O)c3ccc4ccccc4c3)nc2c1,-5.9*,-5.9
SMILES,KCNQ2 inh,KCNQ2 enhance
Cc1ccc(C(=O)NCCCc2ccccc2)c(Cl)c1,i,x
Cn1nc(C(F)(F)F)c(/C=N/OC(=O)c2ccccc2)c1Cl,i,x
Cc1cc(C(=O)CSc2nc3ccccc3[nH]2)c(C)n1CC1CCCO1 (stereo not given),-5.6*,-5.6
O=S(=O)(NCc1ccccn1)c1ccccn1,i,x
COc1cc(N2N=C(c3ccccc3)CC2c2ccccc2)c(C=O)cc1C=O (stereo not given),i,x
Cc1onc(-c2c(F)cccc2Cl)c1C(=O)c1ccc(F)cc1,i,x
NC(=O)COC(=O)c1sc2ccccc2c1Cl,i,0.01
Cc1ccc(SCc2ccc(C(=O)Nc3cccc([N+](=O)[O-])c3C)cc2)cc1,-5.6*,-5.6
CC(=O)N1CCc2cc(S(=O)(=O)NC(Cc3ccccc3)C(=O)O)ccc21 (stereo not given),i,0.42
O=C(NC(=S)Nc1ccccc1N1CCCCC1)c1ccco1,i,3.7
Cc1ccc(Cl)cc1NC(=S)N1CCCCCC1,i,0.2
COc1ccc(N(C)S(=O)(=O)c2cccc(C(=O)Nc3cc(OC)ccc3OC)c2)cc1,i,x
Cc1ccn2c(NC(=O)C(C)(C)Oc3ccc(Cl)cc3)c(-c3cccs3)nc2c1,-6.4*,-6.4
CC(C)(C)c1ccc(C(=O)NNC(=O)c2cccc(Br)c2)cc1,i,0.8
O=C1C2C(c3ccccc3)C=CC(c3ccccc3)C2C(=O)N1c1ccccn1 (stereo not given),i,x
Cc1ccc(N(CC(=O)NC2CCCCC2)C(=O)CNC(=O)c2ccco2)cc1F,i,0.37
CN1CCN(c2nc3c(c(=O)[nH]c(=O)n3C)n2Cc2ccc(Cl)cc2)CC1,i,x
CC(NC(=O)Nc1ccc(Cl)cc1)c1ccc2c(c1)OCO2 (stereo not given),i,x
